From the supplement of paper PMC3545927
The list shows a part of the results. The hit rate among all sequences tested is not known here.

Molecular target: furin, P09958
Assay: furin cleavage Z-score vs untreated control; higher = more cleavage, active = 3.5 or more, inactive = 1 or less, 8 variable residues between constant flanks
Method in brief: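 In 50 mM HEPES pH 7.5 with CaCl2 and NaCl, purified furin was incubated with bead-anchored 8-mer peptide–cDNA fusions at 1:10 enzyme:substrate in 0.01 ml. Incubation times were 7.5, 15 and 30 min. DNA set free by cleavage was adapter-tagged by PCR and sequenced, with read counts taken as abundance. Log counts relative to furin-free reactions, after lowess adjustment and median absolute deviation scaling, form the cleavage Z-score.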

Chain of furin, P09958 (P09958 whole entry): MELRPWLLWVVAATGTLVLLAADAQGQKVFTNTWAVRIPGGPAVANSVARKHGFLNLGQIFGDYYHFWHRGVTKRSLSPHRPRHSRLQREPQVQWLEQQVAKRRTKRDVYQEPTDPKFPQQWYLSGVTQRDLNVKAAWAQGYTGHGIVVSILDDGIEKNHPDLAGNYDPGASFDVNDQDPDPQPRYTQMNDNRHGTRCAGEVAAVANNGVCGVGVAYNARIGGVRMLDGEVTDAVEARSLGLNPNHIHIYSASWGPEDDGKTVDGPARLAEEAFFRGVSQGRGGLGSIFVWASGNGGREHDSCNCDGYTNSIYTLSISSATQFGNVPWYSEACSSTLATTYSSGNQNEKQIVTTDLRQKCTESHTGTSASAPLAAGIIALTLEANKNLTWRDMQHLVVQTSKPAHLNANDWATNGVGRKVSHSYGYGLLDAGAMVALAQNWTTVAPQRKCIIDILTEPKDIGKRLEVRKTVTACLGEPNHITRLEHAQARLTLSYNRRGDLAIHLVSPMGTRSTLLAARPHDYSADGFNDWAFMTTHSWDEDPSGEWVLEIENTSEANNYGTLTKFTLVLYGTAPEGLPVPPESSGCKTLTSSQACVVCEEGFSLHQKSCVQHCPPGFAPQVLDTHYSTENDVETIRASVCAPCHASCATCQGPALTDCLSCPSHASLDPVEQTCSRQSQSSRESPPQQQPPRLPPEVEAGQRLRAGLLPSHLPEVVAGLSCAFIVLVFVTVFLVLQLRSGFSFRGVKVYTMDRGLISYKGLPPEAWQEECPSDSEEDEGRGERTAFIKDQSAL

Row | Sequence | furin cleavage Z-score (7.5 min) | furin cleavage Z-score (15 min) | furin cleavage Z-score (30 min)
1 | CAVVCCLMSYAGNASASA [HC104] | -0.57 (inactive) | -0.101 (inactive) | -0.447 (inactive)
2 | CAEPVVCCSMAGNASASA [HC2139] | 0.036 (inactive) | -1.42 (inactive) | 1.07
3 | CAVLDSHYQDAGNASASA [HC1400] | -0.288 (inactive) | -1.98 (inactive) | 0.522 (inactive)
4 | CASDDRLCRSAGNASASA [FS-1484] | -0.386 (inactive) | 0.196 (inactive) | -1 (inactive)
5 | CATEHRVCRSAGNASASA [FS-508] | 3.96 (active) | 5.27 (active) | 4.89 (active)
6 | CAIERVHKRSAGNASASA [FS-1342] | 6.81 (active) | 7.58 (active) | 7.96 (active)
7 | CAEYVEIRQVAGNASASA [HC1205] | -0.199 (inactive) | -0.194 (inactive) | 1.29
8 | CARTARAVSPAGNASASA [FS-2611] | 5.89 (active) | 8.14 (active) | 7.16 (active)
9 | CARFARHVSPAGNASASA [FS-2138] | 10.5 (active) | 9.18 (active) | 9.56 (active)
10 | CAFTAAVTSPAGNASASA [HC1057] | -0.794 (inactive) | -0.905 (inactive) | -0.554 (inactive)
11 | CARTARSEEDAGNASASA [FS-3103] | -1.19 (inactive) | -0.787 (inactive) | 0.992 (inactive)
12 | CARTARSTNKAGNASASA [FS-2094] | 5.26 (active) | 7.87 (active) | 5.51 (active)
13 | CARAARGTSPAGNASASA [FS-2633] | -0.591 (inactive) | -1.01 (inactive) | 1.21
14 | CARPEKSVNKAGNASASA [FS-1759] | -1.61 (inactive) | 0.261 (inactive) | -0.528 (inactive)
15 | CARTARAWGKAGNASASA [FS-3102] | -0.427 (inactive) | 0.174 (inactive) | 1.29
16 | CALKAKLMPQAGNASASA [HC1158] | 1.55 | 0.58 (inactive) | -1.58 (inactive)
17 | CAVVCGSMSYAGNASASA [HC82] | -0.0603 (inactive) | -1.58 (inactive) | 0.38 (inactive)
18 | CALRYRHKRLAGNASASA [FS-1542] | 9.71 (active) | 11.6 (active) | 9.65 (active)
19 | CARFHRACRLAGNASASA [FS-1257] | -0.645 (inactive) | -0.00567 (inactive) | -0.322 (inactive)
20 | CALRYRHKRIAGNASASA [FS-1541] | 6.08 (active) | 8.2 (active) | 8.94 (active)
21 | CALRDYIPRIAGNASASA [FS-1464] | -0.691 (inactive) | -1.05 (inactive) | -0.313 (inactive)
22 | CASWERPRRPAGNASASA [FS-876] | -1.15 (inactive) | -0.626 (inactive) | 0.927 (inactive)
23 | CAACLRKLGVAGNASASA [HC1614] | -0.73 (inactive) | -0.95 (inactive) | 1.04
24 | CALKRRDRRMAGNASASA [FS-1227] | 12 (active) | 13.4 (active) | 10.3 (active)
25 | CATKKRPRRMAGNASASA [FS-1171] | 7.17 (active) | 8.34 (active) | 8.69 (active)

Row | Sequence | furin cleavage Z-score (7.5 min) | furin cleavage Z-score (15 min) | furin cleavage Z-score (30 min)
26 | CAQGCRKDRGAGNASASA [FS-77] | -1.71 (inactive) | 0.374 (inactive) | -0.248 (inactive)
27 | CAYPNRPDRPAGNASASA [FS-110] | -0.325 (inactive) | 0.955 (inactive) | 0.00762 (inactive)
28 | CAYCLSTGCVAGNASASA [HC997] | -1.15 (inactive) | 0.0405 (inactive) | -1.03 (inactive)
29 | CAYCLRKRRMAGNASASA [FS-1664] | 8.61 (active) | 9.15 (active) | 7.84 (active)
30 | CAWGRRKARMAGNASASA [FS-1437] | 8.17 (active) | 11.8 (active) | 9.74 (active)
31 | CAFERRSFETAGNASASA [FS-2390] | -1.51 (inactive) | -1.58 (inactive) | -0.598 (inactive)
32 | CAGMVSKGWRAGNASASA [HC669] | -0.876 (inactive) | 0.139 (inactive) | -1.14 (inactive)
33 | CAVIIKLGALAGNASASA [HC629] | 0.217 (inactive) | -0.103 (inactive) | 0.349 (inactive)
34 | CASWPCSAHLAGNASASA [HC2488] | 0.993 (inactive) | 0.675 (inactive) | 1.37
35 | CADSEVVTSTAGNASASA [HC2297] | -0.913 (inactive) | 1.6 | 0.0245 (inactive)
36 | CAYLVTRHADAGNASASA [HC726] | -0.934 (inactive) | -0.697 (inactive) | -0.629 (inactive)
37 | CAMLKRFARMAGNASASA [FS-1036] | 9.66 (active) | 12.7 (active) | 9.59 (active)
38 | CAAKRRPRRMAGNASASA [FS-1302] | 7.77 (active) | 7.84 (active) | 6.56 (active)
39 | CAYPPKPCGIAGNASASA [HC405] | -0.254 (inactive) | 1.24 | -0.00218 (inactive)
40 | CAMEECTQHLAGNASASA [HC36] | 1.8 | 0.851 (inactive) | 0.876 (inactive)
41 | CAAAQLAAPGAGNASASA [HC1069] | 0.864 (inactive) | -0.982 (inactive) | -0.549 (inactive)
42 | CAAVCCSMSYAGNASASA [HC1983] | -0.929 (inactive) | -0.792 (inactive) | 0.279 (inactive)
43 | CARSRRSEERAGNASASA [FS-3237] | 6.2 (active) | 7.41 (active) | 5.66 (active)
44 | CARTRRPGEPAGNASASA [FS-2835] | -0.179 (inactive) | 0.383 (inactive) | 0.174 (inactive)
45 | CARTRRYTLFAGNASASA [FS-2191] | 2.37 | 3.82 (active) | 4.23 (active)
46 | CARTRRYYLSAGNASASA [FS-3112] | -0.7 (inactive) | 2.33 | 1.85
47 | CARFRRQDVRAGNASASA [FS-2665] | 3.01 | 3.49 | 4.11 (active)
48 | CARSRRLQQRAGNASASA [FS-2090] | -1.41 (inactive) | -1.28 (inactive) | -0.156 (inactive)
49 | CARSQRSEERAGNASASA [FS-2813] | -1.38 (inactive) | -0.785 (inactive) | 0.605 (inactive)
50 | CARTRREAPRAGNASASA [FS-2096] | 11.6 (active) | 11.4 (active) | 9.47 (active)
